Over roughly 68,000 sequences, “fluorescence intensity (a.u.)” has its median near 9,100; the highest 2% begin near 16,000. This excerpt belongs to a sample that is enriched for the highest values.

Chain of OsWRKY34 (Q0JBA9 entry or part of it): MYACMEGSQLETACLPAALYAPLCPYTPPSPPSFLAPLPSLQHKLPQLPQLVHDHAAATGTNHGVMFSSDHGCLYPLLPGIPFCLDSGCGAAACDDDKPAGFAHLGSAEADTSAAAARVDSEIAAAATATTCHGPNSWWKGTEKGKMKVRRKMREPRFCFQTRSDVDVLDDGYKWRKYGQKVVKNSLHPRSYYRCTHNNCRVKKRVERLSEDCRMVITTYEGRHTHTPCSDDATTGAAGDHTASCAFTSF

This experiment has as its target OsWRKY34 (Oryza sativa, UniProt Q0JBA9 1-250). Description: protein-binding microarray (RPBM); PBS, 2% BSA, 51.3 ng/ul salmon testes DNA, 50 uM zinc acetate, 200 nM TF, 25 C, 1 h; high values mean tight binding. The following applies: protein: recombinant; tags: N-terminal polyhistidine and DsRed monomer fusion (pET32a); label: CyDye5-dUTP incorporated in the synthesized complementary strand; 3' TTTTT single-stranded linker to array surface; dsDNA, one strand shown. The gist of the method:
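A custom Agilent array was converted to double-stranded form by primer extension with Cy5-dUTP and blocked with 2% BSA. Protein at 200 nM in PBS with 2% BSA, salmon testes DNA and 50 µM zinc acetate was applied for 1 h at 25 °C, followed by washing. The proteins were polyhistidine–DsRed N-terminal fusions of transcription factors, expressed in E. coli BL21-CodonPlus and Ni–NTA-purified. The binding signal is per-feature fluorescence intensity (arbitrary units) from an Axon 4000B scanner.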
Take “CCCATTTGCCATGTCAACGCACCGTACTAATTAATCCTTGCGGAGTCACCTAGTGCAG”: the binding signal was 10200 fluorescence intensity (a.u.). For “CCGCGGCCCAATAGCTCTTAGCCCATTGCCATCCGCCATCCGGAGTCACCTAGTGCAG”, the binding signal is 9820 fluorescence intensity (a.u.). In the case of “TGTTGTTGACTTTTAAACACATGTTTGATCATTTGTCTTACGGAGTCACCTAGTGCAG”, the binding signal was 14600 fluorescence intensity (a.u.). Regarding “CCGTTTTAAAATGTTTGACACCGTTGACTTTTTAGTACATCGGAGTCACCTAGTGCAG”, the binding signal was 26100 fluorescence intensity (a.u.). The figure for “TTCCCTAAATGTTTGACACCGTTGACTTTTTTTTAAACATCGGAGTCACCTAGTGCAG” is 33300 fluorescence intensity (a.u.); for “AGATGACTCCGTTGACTTTTAAACACATGTTTGATAATTCCGGAGTCACCTAGTGCAG” it is 16200 fluorescence intensity (a.u.); for “CCTAAATGTTTGACTCCGTTGACTTTTTTAAACATGTCTGCGGAGTCACCTAGTGCAG” it is 26100 fluorescence intensity (a.u.). The figure for “TCCCTAAATGTTTGACACCGTTGACCTTTTTAAAACATTTCGGAGTCACCTAGTGCAG” is 17800 fluorescence intensity (a.u.); for “TTACATTTTAGGACATATATTTGGGGAGCTTCTTGGCTGTCGGAGTCACCTAGTGCAG” it is 10800 fluorescence intensity (a.u.). The figure for “ATTTGTCTCTTTCGCGTCGTCTCTAACCTAACGTCCCAGACGGAGTCACCTAGTGCAG” is 13100 fluorescence intensity (a.u.). “CCCACGCGCCCACTTTGACCGACCCATCGATCGATCACGACGGAGTCACCTAGTGCAG”: the binding signal is 14300 fluorescence intensity (a.u.). Take “GCAACACCTCCCCTGTTCTTGCTCTGTTTCCTCACTCTGTCGGAGTCACCTAGTGCAG”: the binding signal is 10200 fluorescence intensity (a.u.). The figure for “TCTATCTGCCTGACTATCTCTATCTCGATCTCGTCCAGGACGGAGTCACCTAGTGCAG” is 9860 fluorescence intensity (a.u.); for “ATCCGAGCATCTCGCCTCGCCCCGCCCCGCCCCGATCGATCGGAGTCACCTAGTGCAG” it is 9480 fluorescence intensity (a.u.); for “CTAGTAGTGCACACAAGCGGCAGCAGGAGGGGAGGGTGGTCGGAGTCACCTAGTGCAG” it is 9190 fluorescence intensity (a.u.).

In the case of “CTCTCTCTGCCATATCCTGTGCTTTTCTTGTATTCCATCCCGGAGTCACCTAGTGCAG”, the binding signal was 11400 fluorescence intensity (a.u.). The figure for “ATGTTTGACACCGTTGACTTTTTAGTACGTGTTTGACCATCGGAGTCACCTAGTGCAG” is 28200 fluorescence intensity (a.u.); for “GTTTGACACTTTTAGTACGTGTTTGACCATTTGTTTTATTCGGAGTCACCTAGTGCAG” it is 10200 fluorescence intensity (a.u.); for “CCTAAATGTTTGACACCGTTGACTTTTTTAAACATATTTGCGGAGTCACCTAGTGCAG” it is 33000 fluorescence intensity (a.u.). With “TTCTCCACGGCAAACCACCACCGGCGTCACCAGCCCACCACGGAGTCACCTAGTGCAG” the figure was 8110 fluorescence intensity (a.u.); with “CTTTTCCATTTCCATGCATTCTTTGATCATCAAGTGATCACGGAGTCACCTAGTGCAG”, 12100 fluorescence intensity (a.u.). The figure for “TTGACCTGCTAGCCTTTTTTTTTTCGCAAATCTATTCCTGCGGAGTCACCTAGTGCAG” is 8440 fluorescence intensity (a.u.); for “ATTTCTGCAGACCCATTTTGCTTTTGAAACACTGCTGATTCGGAGTCACCTAGTGCAG” it is 9790 fluorescence intensity (a.u.). As for “AGTTTGTCATGGTCTAAAATATTACCCAGGTGTTCTTTGACGGAGTCACCTAGTGCAG”, the binding signal is 8760 fluorescence intensity (a.u.). Consider “CATTCTCTTCTCAACCAATAACAACTCTTCCACCATTCACCGGAGTCACCTAGTGCAG”, for which the binding signal is 9540 fluorescence intensity (a.u.). For “CCATTAGTAAGTTCTCTCGTGGCCCAATACTCTCTTGATGCGGAGTCACCTAGTGCAG”, the binding signal is 8840 fluorescence intensity (a.u.). The figure for “GGCCAATAAGTTCCAGTTCTCTTCTTAAGGCCCATTAGACCGGAGTCACCTAGTGCAG” is 61800 fluorescence intensity (a.u.); for “CTCTCTCTCTCCTCGCGTGACTCGCGCGTGCCCTCGCCGCCGGAGTCACCTAGTGCAG” it is 8130 fluorescence intensity (a.u.). With “GCCTTCATCATATTCCCAGCTGGTAACTCTATCCATTGACCGGAGTCACCTAGTGCAG”, the binding signal is 16400 fluorescence intensity (a.u.). For “TATTCCCAGCTGGTAACTCTATCCATTGACGGCTGTGTTTCGGAGTCACCTAGTGCAG”, the binding signal was 9650 fluorescence intensity (a.u.). The figure for “ACTAAACTCTGCCTTCATCATATTCCCAGCTGGTAACTCTCGGAGTCACCTAGTGCAG” is 10300 fluorescence intensity (a.u.). The figure for “CCTCTGGTCACGCATTCTACACAGAATCTCTGGTTTTCCCCGGAGTCACCTAGTGCAG” is 9500 fluorescence intensity (a.u.); for “ATATGCTGTCTTTTACTTGACTTGTAGTGCAACCTTCCACCGGAGTCACCTAGTGCAG” it is 12100 fluorescence intensity (a.u.).

On to “ACTTTCTTTTTTTCTTTTTAACCTTGACCTTTACTGGCATCGGAGTCACCTAGTGCAG”, for which the binding signal is 8690 fluorescence intensity (a.u.). “GAACAGCTCAGCTCACCGCATCCTTTGACTTTTTAACCAGCGGAGTCACCTAGTGCAG”: the binding signal is 18100 fluorescence intensity (a.u.). With “ATCTTAACCGCAACAGCTTTGCATCTTTTTAGTACCTATTCGGAGTCACCTAGTGCAG” the figure was 8170 fluorescence intensity (a.u.); with “TTGCAGCTGTCCTCTCTACCTTAACCCTTTGACCAGTGCTCGGAGTCACCTAGTGCAG”, 9130 fluorescence intensity (a.u.).

“TCCTTTGACTTTTTAACCAGCTGTCTACTAGTAGTACTACCGGAGTCACCTAGTGCAG”: the binding signal is 17800 fluorescence intensity (a.u.). The figure for “CACACGCACGCTTCTCACGTACATATCGATCGCAAATATCCGGAGTCACCTAGTGCAG” is 8490 fluorescence intensity (a.u.). Regarding “GTTTTGTTGGGTCGGCGGCGGCGGGTGAGAGTGGAGAATGCGGAGTCACCTAGTGCAG”, the binding signal is 12900 fluorescence intensity (a.u.). The figure for “GGTTTTTCCTAGTTTTGAGATTTACGTGCTATTTTGTGAACGGAGTCACCTAGTGCAG” is 8950 fluorescence intensity (a.u.). The figure for “ACTTTTTAAAACATATTTGACCGTTCTTCTTATTAAAAAACGGAGTCACCTAGTGCAG” is 8850 fluorescence intensity (a.u.).

The values are drawn from article PMC7819943, “Rice protein-binding microarrays: a tool to detect cis-acting elements near promoter regions in rice”.
